# Where “and” joins values, the source holds several entries; their conditions need not be identical. Equal entries are not always repeated. Compounds without any hit were thinned out: in the full panel of roughly 83,000, 20% have a hit.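 Values shown are percent growth following 48 h exposure of cells in 96-well plates to a single concentration of compound; below 10 was considered active.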 Calls of active or inactive are those of the source.
# How the values were obtained:
# Assay in all cases: NCI-60 one-dose screen, 48 h (100 = growth as untreated, 0 = no growth, -100 = all killed)
# Details in all cases: 10 µM unless noted
# MCF7 breast = tested on: MCF7 breast
# BT-549 breast = tested on: BT-549 breast
# MDA-MB-435 melanoma = tested on: MDA-MB-435 melanoma
# SW-620 colon = tested on: SW-620 colon
# HCT-116 colon = tested on: HCT-116 colon
# HCC-2998 colon = tested on: HCC-2998 colon
# KM12 colon = tested on: KM12 colon
compound,measurement,setting,value
Cc1ccc(OCC2OC(n3cnc4nc(Cl)nc(Cl)c43)CC2Oc2ccc(C)cc2)cc1 (configuration not stated),growth,MCF7 breast,0.206% [100 µM] (active) and -99.2% [100 µM] (active)
Cc1cc(=O)[nH]c(O)c1C#N,growth,BT-549 breast,100% (inactive) and 103% (inactive)
same,growth,MDA-MB-435 melanoma,101% (inactive) and 103% (inactive)
same,growth,SW-620 colon,102% (inactive) and 106% (inactive)
same,growth,MCF7 breast,97.3% (inactive) and 103% (inactive)
same,growth,HCT-116 colon,100% (inactive) and 96.2% (inactive)
same,growth,HCC-2998 colon,101% (inactive) and 100% (inactive)
same,growth,KM12 colon,108% (inactive) and 116% (inactive)
Clc1ccc(C2C3COc4ccccc4C3=NN2c2ccccc2)cc1 (configuration not stated),growth,MCF7 breast,12.9% [100 µM] (inactive) and -27.8% [100 µM] (active)
O=C(O)CSCc1nc2ccccc2[nH]1,growth,BT-549 breast,108% (inactive)
same,growth,MDA-MB-435 melanoma,115% (inactive)
same,growth,SW-620 colon,103% (inactive)
same,growth,MCF7 breast,96.4% (inactive)
same,growth,HCT-116 colon,107% (inactive)
same,growth,HCC-2998 colon,103% (inactive)
same,growth,KM12 colon,111% (inactive)
Cc1ccc(OCC2OC(n3cnc4nc(N)nc(Cl)c43)CC2Oc2ccc(C)cc2)cc1 (configuration not stated),growth,MCF7 breast,45.4% [100 µM] (inactive) and -87.9% [100 µM] (active)
CC(=O)Nc1ccc2cc3ccc(NC(C)=O)cc3nc2c1,growth,BT-549 breast,106% (inactive) and 92.9% (inactive)
same,growth,MDA-MB-435 melanoma,83.6% (inactive) and 92.6% (inactive)
same,growth,SW-620 colon,90% (inactive) and 91.3% (inactive)
same,growth,MCF7 breast,68.3% (inactive) and 85.1% (inactive)
same,growth,HCT-116 colon,92.3% (inactive) and 81.3% (inactive)
same,growth,HCC-2998 colon,77.1% (inactive)
same,growth,KM12 colon,79.6% (inactive) and 89.5% (inactive)
COc1cc2nc(N3CCC[C@@H](NC(=O)C4COc5ccccc5O4)C3)nc(N)c2cc1OC (some centres not stated),growth,BT-549 breast,107% (inactive) and 113% (inactive)
same,growth,MDA-MB-435 melanoma,96.9% (inactive) and 99.5% (inactive)
same,growth,SW-620 colon,100% (inactive) and 107% (inactive)
same,growth,MCF7 breast,100% (inactive) and 98.9% (inactive)
same,growth,HCT-116 colon,95.9% (inactive) and 95.2% (inactive)
same,growth,HCC-2998 colon,104% (inactive) and 98.3% (inactive)
same,growth,KM12 colon,104% (inactive) and 103% (inactive)
CC1CCCc2sc3nc(NNC(=O)c4cnccn4)n(-c4ccccc4)c(=O)c3c21 (configuration not stated),growth,BT-549 breast,12.8% (inactive)
same,growth,MDA-MB-435 melanoma,27.9% (inactive) and 21.5% (inactive)
same,growth,SW-620 colon,23.7% (inactive) and 19.7% (inactive)
same,growth,MCF7 breast,6.57% (active) and 0.695% (active)
same,growth,HCT-116 colon,7.09% (active) and -13.3% (active)
same,growth,HCC-2998 colon,34.2% (inactive) and 40.9% (inactive)
same,growth,KM12 colon,20% (inactive) and 19.2% (inactive)
COc1ccc2ccccc2c1/C=N/N1CCCCC1,growth,BT-549 breast,102% (inactive)
same,growth,MDA-MB-435 melanoma,99.1% (inactive)
same,growth,SW-620 colon,103% (inactive)
same,growth,MCF7 breast,84% (inactive)
same,growth,HCT-116 colon,102% (inactive)
same,growth,HCC-2998 colon,109% (inactive)
same,growth,KM12 colon,108% (inactive)
COc1ccc(/C=C2/NC(=S)N=C2Cl)cc1,growth,MCF7 breast,82% [100 µM] (inactive) and 75% [100 µM] (inactive)
COC(=O)C(=O)C(C(=O)C(=O)Nc1ccc(Cl)c(Cl)c1)c1nc2ccc(C(=O)c3ccccc3)cc2[nH]c1=O (configuration not stated),growth,MCF7 breast,32.4% [100 µM] (inactive) and 5.18% [100 µM] (active)
CCn1c2c(c3ccccc3c1=O)C(=O)c1ccccc1-2,growth,MCF7 breast,71.7% [100 µM] (inactive) and 21% [100 µM] (inactive)
Cc1ccc(C)c(NC(=O)/C(=N\N)C(c2cnc3ccc([N+](=O)[O-])cc3n2)[N+](=O)[O-])c1 (configuration not stated),growth,MCF7 breast,50.4% [100 µM] (inactive) and 9.64% [100 µM] (active)
CC1CC(=O)N(N(C)C)C(C#N)(C#N)C1(C#N)C#N (configuration not stated),growth,MCF7 breast,-67.7% [100 µM] (active) and -85.9% [100 µM] (active)
CC(C)/C(Cl)=N/OC(=O)Nc1cccc(C(F)(F)F)c1,growth,MCF7 breast,-79.5% [100 µM] (active) and -84.4% [100 µM] (active)
CNC(=S)/C(=N\Nc1nc[nH]c1C(N)=O)C(N)=S,growth,MCF7 breast,10.6% [100 µM] (inactive) and 4.26% [100 µM] (active)
O=C1NC(N/N=C\c2ccccc2)=N/C1=C/c1ccc(Cl)cc1,growth,MCF7 breast,-66.3% [100 µM] (active) and 14% [100 µM] (inactive)
C=C1C2CCC3C4(C)CCCC(C)(C(=O)O)C4CCC3(C2)C1OC(=O)/C(C)=C/C (configuration not stated),growth,MCF7 breast,1.75% [100 µM] (active) and 65.7% [100 µM] (inactive)
CCC/C(Cl)=N/OC(=O)Nc1cccc(F)c1,growth,MCF7 breast,-73.4% [100 µM] (active) and -100% [100 µM] (active)
CC(=Nc1ccncc1)C(C)=Nc1ccncc1,growth,MCF7 breast,-47.5% [100 µM] (active) and -27.7% [100 µM] (active)
N#Cc1n[nH]n(-c2ccccc2)c1=O,growth,MCF7 breast,95% [100 µM] (inactive) and 80.4% [100 µM] (inactive)
N#Cc1nc(C(F)(F)F)oc1N,growth,MCF7 breast,66.3% [100 µM] (inactive) and 98.4% [100 µM] (inactive)
COC(=O)c1cnn2c1n[n+]([O-])c1ccccc12,growth,MCF7 breast,68.2% [100 µM] (inactive) and 11.8% [100 µM] (inactive)
COC(=O)C(=O)C(C(=O)C(=O)Nc1ccccc1OC)c1nc2ccc([N+](=O)[O-])cc2[nH]c1=O (configuration not stated),growth,MCF7 breast,43% [100 µM] (inactive) and 41.8% [100 µM] (inactive)
COc1ccc2cc1Oc1ccc(cc1)CC1c3cc(OC)c(cc3CCN1C)Oc1c(OC)c(OC)cc3c1C(C2)N(C)CC3 (configuration not stated),growth,MCF7 breast,24.7% [75 µM] (inactive) and -97.6% [75 µM] (active)
O=c1c2ccccc2nc(-c2ccccc2)n1/N=C/c1ccccc1[N+](=O)[O-],growth,MCF7 breast,65.7% [100 µM] (inactive) and 73.8% [100 µM] (inactive)
CCCCCC(O)(CCCCC)CCCCCCCCC1=C(O)c2ccccc2C(=O)C1=O,growth,MCF7 breast,-37.7% [100 µM] (active) and -36.7% [100 µM] (active)
CC(C)C1OC(N)=C(C#N)C1(C#N)C#N (configuration not stated),growth,MCF7 breast,12.9% [100 µM] (inactive) and 2.2% [100 µM] (active)
C=C1CC2(C)CCC(OC(=O)C3(C)OC3C)C(C)(OC(C)=O)C2CC1=C(C)C (configuration not stated),growth,MCF7 breast,67% [100 µM] (inactive) and 8.58% [100 µM] (active)
COc1ccc2cc(CN3CCC(C4CCNCC4)CC3)ccc2c1,growth,MCF7 breast,-76.9% [100 µM] (active) and -23.4% [100 µM] (active)
CC1CC2(OC2C)C(=O)OC2CCN(C)C/C=C(/COC(=O)C1(C)O)C2=O (configuration not stated),growth,MCF7 breast,91.6% [100 µM] (inactive) and 82.5% [100 µM] (inactive)
COc1cc2c(c3c1c(=O)c1ccccc1n3C)C=C([N+](=O)[O-])C(C)(C)O2,growth,MCF7 breast,9.29% [100 µM] (active) and -100% [100 µM] (active)
CC(C)O/N=C/c1cc(NC(=S)OC(C)C)ccc1Cl,growth,MCF7 breast,-77.4% [100 µM] (active) and 3.65% [100 µM] (active)
Cn1c2c(c3ccccc3c1=O)C(=O)c1ccccc1-2,growth,MCF7 breast,26.8% [100 µM] (inactive) and 7.69% [100 µM] (active)
CC(=N\N=C\c1ccccn1)/C(C)=N/N=C/c1ccccn1,growth,MCF7 breast,76.4% [100 µM] (inactive) and 78.5% [100 µM] (inactive)
COc1ccc2c(C)cc(N/N=C/c3ccc(C)s3)nc2c1,growth,MCF7 breast,-55.5% [100 µM] (active) and -100% [100 µM] (active)
COc1cc(Oc2c(C)c(Cl)c(OC)c(Cl)c2OC)c2c(c1Cl)COC2=O,growth,MCF7 breast,-6.77% [100 µM] (active) and -26.7% [100 µM] (active)
C/C(=C\COc1cc(O)c2c(c1)C(=O)c1cc(C)cc(O)c1C2=O)CCC1OC1(C)C (configuration not stated),growth,MCF7 breast,20.6% [100 µM] (inactive) and 2.66% [100 µM] (active)
CCOC(=O)c1cc(C)nc2c1c(=O)n(-c1ccccc1)c(=O)n2CCCCN1CCN(c2ncccn2)CC1,growth,MCF7 breast,100% [100 µM] (inactive) and 90.8% [100 µM] (inactive)
Clc1c(Cl)c(Cl)c2nn(C3CCCO3)nc2c1Cl (configuration not stated),growth,MCF7 breast,15.9% [100 µM] (inactive) and -100% [100 µM] (active)
O=C(O)COc1cc(-c2ccccc2F)nc2cc3c(cc12)OCO3,growth,MCF7 breast,86.4% [100 µM] (inactive) and 58% [100 µM] (inactive)
C=C(C)C1CC2(C)C(C)CC(OC(=O)/C(C)=C\C)CC2C(OC(=O)/C(C)=C\C)C1O (configuration not stated),growth,MCF7 breast,-15.7% [100 µM] (active) and -14.3% [100 µM] (active)
CC/C(Cl)=N\OC(=O)Nc1ccc(OC)cc1,growth,MCF7 breast,-75.9% [100 µM] (active) and -79.9% [100 µM] (active)
O=C1c2cccnc2-c2nccc3ccnc1c23,growth,MCF7 breast,-90.9% [100 µM] (active) and -100% [100 µM] (active)
COc1ccc2nc(N/N=C/c3ccc(C)s3)cc(C)c2c1,growth,MCF7 breast,-92.2% [100 µM] (active) and -100% [100 µM] (active)
COc1ccc(C2c3cc4c(c(OC)c3CC3OCC(=O)C32)OCO4)cc1OC (configuration not stated),growth,MCF7 breast,6.05% [100 µM] (active) and -81% [100 µM] (active)
C=CCn1c2c(c3ccccc3c1=O)C(=O)c1ccccc1-2,growth,MCF7 breast,68.3% [100 µM] (inactive) and 23.2% [100 µM] (inactive)
CN(C)c1ccc(/C=N/n2c(-c3ccccc3)nc3ccccc3c2=O)cc1,growth,MCF7 breast,40.4% [100 µM] (inactive) and 21.1% [100 µM] (inactive)
CCCCCCCCCCCCC/C=C/[C@H]1[C@@H](C(=O)OC)N1S(=O)c1ccc(C)cc1 (some centres not stated),growth,MCF7 breast,53.6% [100 µM] (inactive) and 36.2% [100 µM] (inactive)
COc1ccc(/C=c2\[nH]c3nc(=O)c(N4CCOCC4)c(N)n3c2=O)cc1,growth,MCF7 breast,56.5% [100 µM] (inactive) and 43.7% [100 µM] (inactive)
CCOC(=O)C(=O)C(CCC(=O)c1ccc2ccccc2c1O)C(=O)OCC (configuration not stated),growth,MCF7 breast,69.9% [100 µM] (inactive) and 81.3% [100 µM] (inactive)

# Source: PubChem BioAssay (NCI)
